An excerpt weighted towards active compounds, which were near 6.1% of everything screened.
D3 ag: agonists of human D3 dopamine receptor. AID 652048. D3R DiscoveRx beta-arrestin cells, luminescence, 90 min. actives 0.58% (n = 410,000). max activation, %; in the data active = max activation above about 30%; also: 0% is about no effect
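Agonist mode: compounds and dopamine controls were applied to plated cells for 90 min at 37 degrees C after an overnight attachment at 1500 cells/well. Luminescent read-out followed 30 - 60 minutes at room temperature with DiscoveRx detection reagent.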
D1 antag: antagonists of human D1 dopamine receptor | P21728 | HEK293 TREx D1 cells, calcium flux, dopamine EC80; stronger effect = lower value | activity change, negative = inhibition, % at 10 µM | actives 3.2% (n = 360,000); in the data active = activity change below about -30%; also: % is scaled to controls: 0 for no effect and ±100 for the full control effect
Target sequence (P21728 whole entry, looked up): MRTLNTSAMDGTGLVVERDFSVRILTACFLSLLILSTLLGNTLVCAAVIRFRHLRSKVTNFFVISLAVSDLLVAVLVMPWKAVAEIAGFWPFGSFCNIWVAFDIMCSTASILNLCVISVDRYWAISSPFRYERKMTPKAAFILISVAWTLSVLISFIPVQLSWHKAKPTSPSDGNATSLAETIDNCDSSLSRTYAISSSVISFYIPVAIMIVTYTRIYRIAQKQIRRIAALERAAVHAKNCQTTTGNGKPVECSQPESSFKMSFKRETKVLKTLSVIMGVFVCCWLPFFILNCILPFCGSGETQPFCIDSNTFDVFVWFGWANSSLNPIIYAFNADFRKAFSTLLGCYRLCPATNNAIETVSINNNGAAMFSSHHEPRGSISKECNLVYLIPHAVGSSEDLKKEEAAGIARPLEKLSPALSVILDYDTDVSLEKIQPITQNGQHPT
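Cells carrying a force-coupled, tetracycline-inducible human D1 receptor report calcium flux. Each well gets a 10 s baseline, compound with 180 s monitoring, then an EC80 dopamine stimulus with a second 180 s kinetic read.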
DRD3 antagonist: D3 dopamine receptor (human) antagonism; actives 2.5% (n = 360,000); AID 652054; P35462; D3R cells, DiscoveRx beta-arrestin luminescence, antagonist mode; stronger effect = lower value; max response, negative = inhibition, %; in the data active = max response below about -50%; inconclusive = no clear call, values can overlap the other calls; also: % is scaled to controls: 0 for no effect and ±100 for the full control effect
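Cells plated overnight at 1500 cells/well, then exposed to library compounds with dopamine controls for 90 minutes at 37 degrees C. DiscoveRx reagent added for 30–60 minutes at room temperature; luminescence read, quantitative HTS format.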
D1 potentiator: human D1 dopamine receptor positive modulation; actives 0.036% (n = 360,000); P21728; HEK293 TREx D1 cells, calcium flux, dopamine EC20 potentiation; potentiation, % at 10 µM; in the data active = potentiation above about 30%; also: 0% is about no effect
D1 agonist: human D1 receptor agonism | P21728 | HEK293 T-REx D1 cells, calcium flux, agonist mode | activation, % at 2 µM | actives 1% (n = 360,000) | AID 504660; in the data active = activation above about 30%; also: 0% is about no effect
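Agonism was scored from calcium flux recorded over 180 s (1 read/s) after pintool compound addition, following a 10-cycle baseline. Cells were inducible force-coupled HEK293 TREx D1, plated overnight at 30 C and loaded with no-wash calcium dye.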
* hit, by the source's call; ? = inconclusive; / = no result shown.

SMILES	D3 ag	D1 antag	DRD3 antagonist	D1 potentiator	D1 agonist
Cc1nn(C)c(=O)c(N)c1-c1cc(-c2ccc(Cl)c(Cl)c2)n[nH]1	13	-47*	4	-4	8
CCn1nc(C(=O)NCC(c2cccs2)N2CCOCC2)c2ccccc2c1=O (stereo unspecified)	-6	-35*	13	-10	3
COC(=O)c1ccc(NC(=O)Cn2c(=O)oc3ccccc32)cc1	-2	1	/	-2	0
C=C(C)C(C)(C#CCN1CCCC1)OC(C)=O (stereo unspecified)	-5	12	-72*	-5	2
COc1ccc(OCC(=O)Nc2c(C(=O)N3CCN(c4ccccc4)CC3)oc3ccccc23)cc1	89*	3	/	0	1
O=C(Nc1nc2c(F)cccc2s1)c1ccc2c(c1)OCCO2	-3	6	/	2	3
COc1ccc(-c2nn(-c3cccc(F)c3)c3c2cnc2cc(OC)c(OC)cc23)cc1	4	-1	/	0	1
COC(C(=O)Nc1ccc(S(=O)(=O)Nc2c(C)cccc2C)cc1)c1ccccc1 (stereo unspecified)	-10	8	-11	-1	35*
CCOC(=O)c1ccccc1NC(=O)CSc1ncc2c(n1)-c1ccccc1N(CC)S2(=O)=O	5	5	/	-4	5
COc1c(Cl)cc(Cl)cc1/C=C(\C#N)c1nc2ccccc2[nH]1	-16	-61*	/	-7	12
CC(NC(=O)C12CC3CC(CC(C3)C1)C2)c1ccc2c(c1)OCCO2 (stereo unspecified)	32*	3	33	4	1
CC(=O)Nc1cccc(-c2nnc(SCC(=O)c3cc([N+](=O)[O-])ccc3Cl)o2)c1	-1	-2	/	-3	-1
Cc1cc2ccccc2n1-c1ccc(C(=O)N2CCC(C(=O)NCc3ccccc3Cl)CC2)s1	5	27	/	1	4
CCOC(=O)c1oc2cc(OC(C)=O)ccc2c(=O)c1-c1ccc(OC)c(OC)c1	2	-1	24	0	2
Cc1ccc(Nc2cc(C)nc(NCc3ccccc3)n2)cc1	-7	19	-15	-11	53*
CC1CCCN(CCCOc2ccc(Br)cc2Cl)C1 (stereo unspecified)	-12	-6	-77*	-9	11
CC(=O)Nc1ccc(OCC(O)CN2CCN(S(=O)(=O)c3ccc(NC(C)=O)cc3)CC2)cc1 (stereo unspecified)	-17	-34*	0	5	3
COc1ccccc1-c1cc(C(F)(F)F)nc(S(=O)(=O)CCCC(=O)N2CCCCC2C)n1 (stereo unspecified)	-6	5	-88*	-9	1
Cn1c(SCc2nc(-c3ccccc3)no2)nnc1-c1cccs1	32*	29	11	-4	0
CCC(O)CNc1nc(-n2nc(C)cc2C)nc2sc3c(c12)CCCC3 (stereo unspecified)	/	3	/	-8	1
Cc1nc2scc(C)n2c(=O)c1S(=O)(=O)N1CCN(c2ccc([N+](=O)[O-])cc2)CC1	3	-53*	7	-6	0
CC(=O)Nc1ccc(S(=O)(=O)N2CCC(C(=O)c3ccc(F)cc3)CC2)cc1	-6	-7	2	-9	4
Cc1c(C(=O)NC(C)CN2CCCCC2)oc2ccccc12 (stereo unspecified)	-54	1	-77*	6	3
CCOC(=O)C1CCC(CN(Cc2c(Cl)cccc2Cl)S(=O)(=O)c2ccc(F)c(C)c2)CC1 (stereo unspecified)	5	-5	/	-4	3
COc1cccc(/C=N\NC(=O)c2cc(OCC(F)(F)F)ccc2OCC(F)(F)F)c1	2	-2	4	-6	33*
SMILES	D3 ag	D1 antag	DRD3 antagonist	D1 potentiator	D1 agonist
CCN1CCc2c(C#N)c(N3CCCCC3)nc(N3CCOCC3)c2C1	0	-7	-53*	-2	1
CC(CN(C)C)CN1c2ccccc2CCc2ccccc21 (stereo unspecified)	0	-81*	0	-12	12
CCc1ccc(NC(=O)[C@@H](NC(=O)[C@@H]2Cc3ccccc3CN2)C(C)CC)cc1 (stereo partly specified)	-14	11	?	2	7
CS(=O)(=O)c1ccc(C(=O)OCc2nnc(-c3ccc(Cl)cc3)o2)cc1[N+](=O)[O-]	-12	-13	-55*	-2	-1
Cc1ccc(NC(=O)Cn2ncc(Cl)c(Cl)c2=O)cc1S(=O)(=O)N1CCCCC1	-14	6	-58*	/	1
CC(C)C(C(=O)OCC(=O)c1ccccc1)N1C(=O)C2C3C=CC(C3)C2C1=O (stereo unspecified)	-1	5	2	-4	1
COc1ccc(S(N)(=O)=O)cc1C(=O)NCCCN1CCN(c2cccc(Cl)c2)CC1	5	-51*	-50*	-7	2
CCC(CO)Oc1cc(NCc2ccc(Cl)cc2Cl)c2ncn(C(C)C)c2c1 (stereo unspecified)	-1	/	3	/	/
COc1ccc(-c2nnc(Nc3nc4c(OC)cccc4s3)o2)c(OC)c1	-4	1	-68*	0	-2
N#C/C(=C(/O)c1ccco1)c1nc2ccccc2s1	5	2	?	-4	10
COCCCNc1ncnc2c1sc1nc(-c3ccco3)c3c(c12)CC(C)(C)OC3	60*	11	12	-5	0
CCOC(=O)CC1C(=O)NCCN1c1nc2ccc(C)cn2c(=O)c1/C=C1\SC(=S)N(CC(C)C)C1=O (stereo unspecified)	1	-29	-21	-2	320*
CCOC(=O)Cn1c(=O)n(C2CCCCC2)c2nc(-c3ccc(Cl)cc3)nc(C(N)=O)c21	-9	7	/	-2	0
Cc1ccc(NC(=O)c2c(C)noc2-c2snnc2C)cc1	2	2	2	-5	2
O=C(O)c1ccc(S(=O)(=O)c2ccc3c(c2)C(=O)N(NC(=O)c2ccncc2)C3=O)cc1	-3	1	-56*	4	1
CC(=O)c1ccc(N2CCN(S(=O)(=O)c3ccc4c(c3)CC(C)N4C(=O)C3CC3)CC2)cc1 (stereo unspecified)	3	-6	4	-6	6
COc1ccc(-c2cc(C(F)(F)F)nc(SCC(=O)N3CCCCC3)n2)cc1	-11	-16	/	-7	4
CC(C)c1ccc(NC(=O)Cn2cc(S(=O)(=O)Cc3ccccc3Cl)c3ccccc32)cc1	2	10	/	5	4
Cc1cc(N2CCC(C(=O)Nc3ccc(F)cc3F)CC2)n2nc(C)c(-c3ccc(Cl)cc3)c2n1	7	-2	/	-1	2
CCCCn1c(SCC(=O)c2ccccc2)nc2c(sc3ccccc32)c1=O	-2	1	/	-2	2
COC(=O)c1ccc(NC(=O)N2CCN(c3nnc(C)c4c(C)n(-c5ccccc5)nc34)CC2)cc1	8	9	/	-3	2
CC1(C)C2CCC1(CS(=O)(=O)N1CCC(C(N)=O)CC1)C(=O)C2 (stereo unspecified)	1	13	1	-4	4
CCN(C(=O)CN1C(=O)COc2ccc(S(=O)(=O)N3CCOCC3)cc21)c1cccc(C)c1	0	-7	/	0	-1
CC(C)CC(=O)NC(=S)Nc1nc(-c2cccc3ccccc23)cs1	-9	18	-73*	5	1
Cc1nc(NS(=O)(=O)c2ccc(N)cc2)nc(C)c1Br	9	/	/	/	/
Cc1onc(-c2c(F)cccc2Cl)c1C(=O)Nc1c(C)n(C)n(-c2ccccc2)c1=O	3	14	8	0	5
COc1cc2c(cc1OC)C(c1cccs1)N(C(=O)c1cccnc1)CC2 (stereo unspecified)	17	-9	-2	-5	0
Cc1ccc(NS(=O)(=O)c2ccc(C(=O)NCc3ccncc3)cc2)cc1	10	13	8	8	27

Screening results as filed in PubChem.
